High-throughput results deposited in PubChem by several laboratories.
RN4220 kill: growth inhibition of S. aureus RN4220, primary screen, OD600. inhibition, % (no concentration beside the values). AID 1259311, 2017. 16 h. actives 0.33% (n = 330,000); in the data active = inhibition above about 85%;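 note: plate controls were untreated cells for no effect and reference antibiotic for full effect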
PrPC surface inh: inhibitors of human cell surface prion protein PrPC, primary screen, cell-based, TR-FRET; Major prion protein (Homo sapiens), P04156; AID 720596, 2013; inhibition, % at 13.8 µM; actives 0.43% (n = 370,000); TR-FRET read-out; in the data active = inhibition above about 24%; note: 0% = median of the test wells and 100% = reference compound wells
BJeLR viability: MLPCN primary cell-based screen for lethality selective to Ras in HRASV12 cells; actives 0.17% (n = 300,000); BJeLR (HRASV12) viability, CellTiter-Glo ATP luminescence, 48 h; inhibition, % (concentration not given with the values); in the data active = inhibition above about 50%
Sa ugtP lethal: growth inhibition of ugtP-null S. aureus, primary screen, RN4220 ugtP deletion, OD600; 16 h; growth inhibition, % (concentration not given with the values); actives 0.54% (n = 330,000); AID 1259309, 2017; in the data active = growth inhibition above about 68%;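 note: plate controls were untreated wells for no effect and antibiotic for full effect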
3CLpro inhibitor: SARS-CoV 3CLpro protease inhibitors, primary screen, biochemical, quenched FRET. Replicase polyprotein 1ab (Severe acute respiratory syndrome coronavirus), P0C6X7. recombinant SARS-CoV 3CLpro, quenched FRET peptide cleavage. inhibition, % at 6 µM. actives 0.14% (n = 290,000). AID 1706, 2009; in the data active = inhibition above about 12%
DUSP3 inh: VHR1 phosphatase inhibitors, primary screen, biochemical, absorbance, uHTS | Dual specificity protein phosphatase 3 (Homo sapiens), P51452 | AID 1654, 2009 | inhibition, % at 13.3 µM | actives 0.52% (n = 290,000) | recombinant VHR phosphatase, pNPP absorbance; in the data active = inhibition above about 50%
PrPC confirm: confirmation of inhibitors of cell surface human prion protein, confirmation, cell-based, TR-FRET. shares compounds with PrPC surface inh. inhibition, % at 13.8 µM. cell surface PrPC level. AID 743200, 2013. actives 65% (n = 1,500); in the data active = inhibition above about 25%
LD9 cytotox: cytotoxicity in LD9 cells, cytotoxicity control for cell surface PrPc inhibitor project, cell-based, luminescence, high throughput; inhibition, % at 13.8 µM; shares compounds with PrPC surface inh; actives 29% (n = 1,500); luminescence viability; AID 743201, 2013; in the data active = inhibition above about 9.5%
Numbers without * were called inactive; · = no result given. Only some compounds are listed: those with a hit (about 1.4% of all), similar ones and a draw of the others.

SMILES	RN4220 kill	PrPC surface inh	BJeLR viability	Sa ugtP lethal	3CLpro inhibitor	DUSP3 inh	PrPC confirm	LD9 cytotox
COC(=O)CSc1nc(C(C)C)nc2ccccc12	7	121*	-2	8	3	25	123*	-4
CCCCC1C2=C3C(CC(C(=O)OC)=CC(C(=O)OC)C3C(C)(C)C2=O)n2c(=O)n(-c3ccccc3)c(=O)n21 (centres undefined)	4	·	·	1	·	·	·	·
Cc1ccc(C(=O)Nc2cccc(C(=O)NCc3ccccc3)c2)cc1	5	37*	-8	-6	-5	8	24	6
Cc1ccc(NC2=CC(=NS(=O)(=O)c3cccs3)c3ccccc3C2=O)cc1C	10	·	·	3	·	·	·	·
CCOC(=O)CSc1nc(C(C)C)nc2ccccc12	5	110*	-22	14	4	-7	123*	-1
COc1cccc2sc3cc(NCc4ccc5c(c4)OCO5)ccc3c(=O)c12	31	94*	·	-24	·	·	139*	-3
Cn1c(NCc2ccccc2)nc2cc(-c3ccccc3)sc2c1=O	·	3	·	·	·	·	·	·
Cc1cccc(/C=C\c2nc3ccccc3c(=O)[nH]2)c1	2	-2	45	-16	-1	7	·	·
O=S(=O)(Nc1ccc(Cc2ccncc2)cc1)c1ccc(Cl)c(Cl)c1	-1	31*	-3	1	8	33	32*	16*
COc1cc(C=C(NC(C)=O)C(=O)Nc2ccc(NC(C)=O)cc2)ccc1OC(C)=O	5	·	·	-4	·	·	·	·
Cc1nn(-c2ccccc2)c(Cl)c1C1C(C#N)=C(N)Oc2c1c(=O)oc1ccccc21 (centres undefined)	-1	36*	3	-3	0	14	10	3
O=C(C=Cc1ccccc1)Nc1ccc(NC(=O)c2ccco2)cc1	2	·	·	0	·	·	·	·
CCC(Oc1ccccc1)C(=O)NC1C(=O)N2C1SC(C)(C)C2C(=O)O (centres undefined)	·	-1	-12	·	-2	36	·	·
CCOc1ccc(C(O)=C2C(=O)C(=O)N(CC3CCCO3)C2c2ccc(C)o2)cc1 (centres undefined)	1	·	·	5	·	·	·	·
CC(C)CN1CCC(=O)N(C(COc2ccccc2)c2ccccc2)CC1 (centres undefined)	3	·	·	4	·	·	·	·
COC(=O)C1=C(c2cc3ccccc3o2)CC2CCC1N2C(=O)NCc1cccc2ccccc12 (centres undefined)	-3	·	·	-7	·	·	·	·
CC(=O)c1nnn(-c2nc(N)nc(N(c3ccccc3)c3ccccc3)n2)c1C	0	25*	3	9	-1	16	91*	-7
COc1ccc(C)cc1C1=CC(=O)CC(c2ccc(F)cc2)C1 (centres undefined)	1	·	·	1	·	·	·	·
CC(SCc1ccccc1)C(=O)Nc1ccc(F)cc1 (centres undefined)	8	14	0	4	-5	12	·	·
COc1ccc(-c2nc3ccccn3c2NCc2ccc3c(c2)OCO3)cc1	5	-7	3	2	-3	18	·	·
Cc1nn(Cc2ccc(Cl)cc2Cl)c(Cl)c1C=CC(=O)OCC(=O)NCC(F)(F)F	5	·	·	1	·	·	·	·
NC(c1csc(Nc2ncccn2)n1)c1ccccc1Cl (centres undefined)	·	33*	·	·	·	·	19	-8
CC(C)Cc1cc(C(=O)Nc2ccc3c(c2)OCO3)no1	9	31*	-7	11	4	2	29*	-2
CCOc1ccc(/C(O)=C2\C(=O)C(=O)N(c3cc(C)on3)C2c2ccccc2OC)cc1 (centres undefined)	0	35*	5	-5	6	4	55*	0
